# Assays:
# Experiment in all cases: DAPPL (digital affinity profiling via proximity ligation, sequencing); 10 mM Tris-HCl pH 7.5, 50 mM NaCl, 1 mM DTT, 4% glycerol, room temperature, 30 min; GST-TFs on glutathione beads, 16-mer random dsDNA library, 0.1% formaldehyde crosslink after washing; high values mean tight binding
# [1] = molecular target: T1, FLI1 (Homo sapiens, UniProt Q01543 1-452); settings: protein: recombinant; tags: N-terminal GST; dsDNA, one strand shown
# T1 sequence: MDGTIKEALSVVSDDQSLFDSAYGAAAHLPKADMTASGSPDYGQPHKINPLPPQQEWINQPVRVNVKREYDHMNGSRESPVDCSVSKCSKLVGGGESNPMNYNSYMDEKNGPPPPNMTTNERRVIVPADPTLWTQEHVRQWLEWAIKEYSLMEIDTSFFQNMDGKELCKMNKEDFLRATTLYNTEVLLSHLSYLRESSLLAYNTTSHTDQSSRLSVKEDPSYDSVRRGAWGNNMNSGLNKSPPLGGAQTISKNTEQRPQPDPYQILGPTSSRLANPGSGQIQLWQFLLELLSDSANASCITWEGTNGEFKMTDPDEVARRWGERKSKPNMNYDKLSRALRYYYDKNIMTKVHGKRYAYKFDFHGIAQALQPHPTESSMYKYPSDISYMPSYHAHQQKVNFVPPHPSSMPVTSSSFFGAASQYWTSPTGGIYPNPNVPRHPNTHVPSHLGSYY
# Procedure, shortened: (§1)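 Binding signal is defined as a hexamer's read frequency for one factor over its frequency for the tag-only sample. To obtain reads, GST-fused human transcription factors were expressed in yeast, captured on glutathione beads, barcoded with DNA and pooled with that sample. Pools met 200 nmole of a 16-mer random double-stranded DNA library in Tris/NaCl/DTT/glycerol buffer for 30 min at room temperature before washing, 0.1% formaldehyde crosslinking, proximity ligation (BsaI/T4 ligase, 1 h, 37 °C), PCR and Illumina NextSeq500 sequencing.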
# [2] = molecular target: T2, ELK1 (Homo sapiens, UniProt P19419 1-428); settings: protein: recombinant; tags: N-terminal GST; dsDNA, one strand shown
# T2 sequence: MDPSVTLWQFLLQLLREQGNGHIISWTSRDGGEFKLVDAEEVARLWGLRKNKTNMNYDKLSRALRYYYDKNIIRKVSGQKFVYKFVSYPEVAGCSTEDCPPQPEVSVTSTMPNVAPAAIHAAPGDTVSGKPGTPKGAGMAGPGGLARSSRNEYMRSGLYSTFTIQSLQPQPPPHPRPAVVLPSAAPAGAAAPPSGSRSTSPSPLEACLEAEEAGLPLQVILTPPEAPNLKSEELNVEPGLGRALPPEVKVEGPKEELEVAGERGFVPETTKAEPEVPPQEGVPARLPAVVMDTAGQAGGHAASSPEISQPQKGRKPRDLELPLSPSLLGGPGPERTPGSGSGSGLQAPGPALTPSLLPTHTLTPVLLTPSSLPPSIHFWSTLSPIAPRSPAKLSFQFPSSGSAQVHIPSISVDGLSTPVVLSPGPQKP
# Procedure, shortened: as §1
# [3] = molecular target: T3, GABPA (Homo sapiens, UniProt Q06546 1-454); settings: protein: recombinant; tags: N-terminal GST; dsDNA, one strand shown
# T3 sequence: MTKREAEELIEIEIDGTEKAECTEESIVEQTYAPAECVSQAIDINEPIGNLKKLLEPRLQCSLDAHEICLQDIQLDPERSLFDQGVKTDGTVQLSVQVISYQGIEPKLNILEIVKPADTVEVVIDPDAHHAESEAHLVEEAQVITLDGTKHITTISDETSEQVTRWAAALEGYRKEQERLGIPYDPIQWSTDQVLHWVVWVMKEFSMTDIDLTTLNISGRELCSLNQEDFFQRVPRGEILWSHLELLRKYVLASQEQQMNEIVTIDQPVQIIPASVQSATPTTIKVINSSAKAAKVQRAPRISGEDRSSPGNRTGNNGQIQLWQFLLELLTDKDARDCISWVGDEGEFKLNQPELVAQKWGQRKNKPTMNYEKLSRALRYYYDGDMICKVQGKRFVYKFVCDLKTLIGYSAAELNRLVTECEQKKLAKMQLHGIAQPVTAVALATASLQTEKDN
# Procedure, shortened: as §1
# [4] = molecular target: T4, ERG (Homo sapiens, UniProt P11308 1-479); settings: protein: recombinant; tags: N-terminal GST; dsDNA, one strand shown
# T4 sequence: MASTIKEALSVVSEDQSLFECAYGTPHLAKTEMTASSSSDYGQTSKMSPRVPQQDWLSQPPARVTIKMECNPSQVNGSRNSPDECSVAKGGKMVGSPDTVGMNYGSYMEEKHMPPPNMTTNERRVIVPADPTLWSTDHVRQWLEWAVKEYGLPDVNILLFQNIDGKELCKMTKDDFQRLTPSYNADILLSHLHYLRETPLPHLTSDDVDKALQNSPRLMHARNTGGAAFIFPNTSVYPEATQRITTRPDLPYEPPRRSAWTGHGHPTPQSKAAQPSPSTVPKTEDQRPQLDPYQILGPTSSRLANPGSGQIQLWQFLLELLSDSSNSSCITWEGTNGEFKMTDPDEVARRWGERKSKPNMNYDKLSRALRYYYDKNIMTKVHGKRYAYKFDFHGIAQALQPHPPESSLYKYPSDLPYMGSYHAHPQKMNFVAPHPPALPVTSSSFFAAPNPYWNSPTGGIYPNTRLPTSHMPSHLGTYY
# Procedure, shortened: as §1
# [5] = molecular target: ELF1 (Homo sapiens, UniProt P32519 1-619); settings: protein: recombinant; tags: N-terminal GST; dsDNA, one strand shown
# Sequence of ELF1 (P32519 whole entry): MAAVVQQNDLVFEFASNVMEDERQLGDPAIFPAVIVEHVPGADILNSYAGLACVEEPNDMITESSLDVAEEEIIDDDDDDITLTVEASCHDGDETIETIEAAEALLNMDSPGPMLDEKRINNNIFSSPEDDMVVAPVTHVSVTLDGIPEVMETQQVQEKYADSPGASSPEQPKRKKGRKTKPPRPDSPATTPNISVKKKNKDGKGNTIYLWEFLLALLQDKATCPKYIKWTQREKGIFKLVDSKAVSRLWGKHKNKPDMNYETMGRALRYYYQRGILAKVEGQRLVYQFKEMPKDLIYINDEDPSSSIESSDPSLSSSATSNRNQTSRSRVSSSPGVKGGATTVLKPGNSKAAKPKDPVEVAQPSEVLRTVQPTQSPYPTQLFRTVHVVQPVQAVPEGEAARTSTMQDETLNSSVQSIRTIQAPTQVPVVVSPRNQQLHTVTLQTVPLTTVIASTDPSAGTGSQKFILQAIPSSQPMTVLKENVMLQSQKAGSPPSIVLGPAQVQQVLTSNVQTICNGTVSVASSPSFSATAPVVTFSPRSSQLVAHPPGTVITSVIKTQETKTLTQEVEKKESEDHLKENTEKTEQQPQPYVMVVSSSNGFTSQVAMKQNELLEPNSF
# Procedure, shortened: as §1
# [6] = molecular target: T5, EHF (Homo sapiens, UniProt Q9NZC4 1-300); settings: protein: recombinant; tags: N-terminal GST; dsDNA, one strand shown
# T5 sequence: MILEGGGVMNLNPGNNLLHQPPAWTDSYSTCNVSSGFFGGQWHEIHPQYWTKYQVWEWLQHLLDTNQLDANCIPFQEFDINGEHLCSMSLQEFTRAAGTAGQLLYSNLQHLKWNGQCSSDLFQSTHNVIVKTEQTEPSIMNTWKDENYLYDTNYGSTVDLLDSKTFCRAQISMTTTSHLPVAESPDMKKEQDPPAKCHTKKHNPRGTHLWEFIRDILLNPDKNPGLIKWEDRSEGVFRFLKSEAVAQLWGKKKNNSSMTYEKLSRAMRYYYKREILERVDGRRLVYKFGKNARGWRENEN
# Procedure, shortened: as §1
# [7] = molecular target: SPI1 (Homo sapiens, UniProt P17947 1-270); settings: protein: recombinant; tags: N-terminal GST; dsDNA, one strand shown
# Procedure, shortened: as §1
# [8] = molecular target: SPIB (Homo sapiens, UniProt Q01892 1-262); settings: protein: recombinant; tags: N-terminal GST; dsDNA, one strand shown
# Sequence of SPIB (Q01892 whole entry): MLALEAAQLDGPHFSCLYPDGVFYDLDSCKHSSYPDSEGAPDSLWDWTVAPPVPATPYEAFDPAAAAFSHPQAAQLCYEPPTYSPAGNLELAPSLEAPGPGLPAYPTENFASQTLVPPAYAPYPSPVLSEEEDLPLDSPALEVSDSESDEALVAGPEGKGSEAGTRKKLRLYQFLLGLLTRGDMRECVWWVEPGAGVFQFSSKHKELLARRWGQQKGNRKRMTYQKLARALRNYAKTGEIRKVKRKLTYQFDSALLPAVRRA
# Procedure, shortened: as §1
# [9] = molecular target: T6, ELK3 (Homo sapiens, UniProt P41970 1-407); settings: protein: recombinant; tags: N-terminal GST; dsDNA, one strand shown
# T6 sequence: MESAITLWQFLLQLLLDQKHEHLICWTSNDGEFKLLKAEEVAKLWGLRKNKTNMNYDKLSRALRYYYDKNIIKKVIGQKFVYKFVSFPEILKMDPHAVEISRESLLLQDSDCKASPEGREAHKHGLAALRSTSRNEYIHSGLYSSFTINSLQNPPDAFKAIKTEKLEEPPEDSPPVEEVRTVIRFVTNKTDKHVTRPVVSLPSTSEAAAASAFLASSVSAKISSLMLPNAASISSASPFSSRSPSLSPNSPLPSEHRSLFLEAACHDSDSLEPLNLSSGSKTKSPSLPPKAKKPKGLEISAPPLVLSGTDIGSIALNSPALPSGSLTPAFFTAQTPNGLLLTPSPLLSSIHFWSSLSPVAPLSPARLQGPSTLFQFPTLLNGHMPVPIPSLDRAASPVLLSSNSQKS
# Procedure, shortened: as §1
# [10] = molecular target: T7, FEV (Homo sapiens, UniProt Q99581 1-238); settings: protein: recombinant; tags: N-terminal GST; dsDNA, one strand shown
# T7 sequence: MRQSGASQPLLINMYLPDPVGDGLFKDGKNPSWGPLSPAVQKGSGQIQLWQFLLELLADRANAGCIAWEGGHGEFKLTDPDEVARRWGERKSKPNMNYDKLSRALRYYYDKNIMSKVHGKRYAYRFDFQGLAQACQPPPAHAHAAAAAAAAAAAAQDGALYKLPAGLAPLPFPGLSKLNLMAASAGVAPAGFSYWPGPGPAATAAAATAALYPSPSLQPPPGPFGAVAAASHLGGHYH
# Procedure, shortened: as §1
# [11] = molecular target: ETV5 (Homo sapiens, UniProt P41161 1-510); settings: protein: recombinant; tags: N-terminal GST; dsDNA, one strand shown
# Sequence of ETV5 (P41161 whole entry): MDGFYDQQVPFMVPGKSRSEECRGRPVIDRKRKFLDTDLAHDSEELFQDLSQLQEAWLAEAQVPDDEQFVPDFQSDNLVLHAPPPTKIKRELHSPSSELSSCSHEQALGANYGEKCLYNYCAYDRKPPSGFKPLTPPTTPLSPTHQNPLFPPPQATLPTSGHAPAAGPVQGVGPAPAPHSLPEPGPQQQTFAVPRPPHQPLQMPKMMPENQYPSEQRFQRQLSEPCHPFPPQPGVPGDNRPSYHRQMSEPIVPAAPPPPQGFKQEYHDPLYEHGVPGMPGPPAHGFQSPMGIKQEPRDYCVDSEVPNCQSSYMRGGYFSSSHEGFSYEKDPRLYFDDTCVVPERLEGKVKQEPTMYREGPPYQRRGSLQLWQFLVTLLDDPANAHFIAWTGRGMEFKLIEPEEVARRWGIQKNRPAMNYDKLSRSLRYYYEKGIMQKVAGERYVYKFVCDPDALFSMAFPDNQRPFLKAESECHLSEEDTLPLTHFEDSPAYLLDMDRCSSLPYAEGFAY
# Procedure, shortened: as §1
# [12] = molecular target: HSF1 (Homo sapiens, UniProt Q00613 1-529); settings: protein: recombinant; tags: N-terminal GST; chain copies: 3; dsDNA, one strand shown
# Sequence of HSF1 (Q00613 whole entry): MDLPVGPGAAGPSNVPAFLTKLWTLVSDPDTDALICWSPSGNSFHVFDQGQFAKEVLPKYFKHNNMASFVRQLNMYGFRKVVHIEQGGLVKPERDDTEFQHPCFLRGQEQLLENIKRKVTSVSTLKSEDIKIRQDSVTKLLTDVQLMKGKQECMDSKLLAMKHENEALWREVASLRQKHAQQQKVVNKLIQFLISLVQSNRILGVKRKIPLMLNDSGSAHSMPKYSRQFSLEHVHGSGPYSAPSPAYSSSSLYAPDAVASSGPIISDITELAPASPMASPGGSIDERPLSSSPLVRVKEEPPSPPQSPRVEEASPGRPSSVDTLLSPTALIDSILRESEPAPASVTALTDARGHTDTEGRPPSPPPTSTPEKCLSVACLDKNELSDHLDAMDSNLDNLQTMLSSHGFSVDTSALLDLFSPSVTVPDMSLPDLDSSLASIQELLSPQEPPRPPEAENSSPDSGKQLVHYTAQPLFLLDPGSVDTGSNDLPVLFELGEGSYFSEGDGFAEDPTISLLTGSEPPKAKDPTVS
# Procedure, shortened: as §1
# [13] = molecular target: T8, SPIC (Homo sapiens, UniProt Q8N5J4 1-248); settings: protein: recombinant; tags: N-terminal GST; dsDNA, one strand shown
# T8 sequence: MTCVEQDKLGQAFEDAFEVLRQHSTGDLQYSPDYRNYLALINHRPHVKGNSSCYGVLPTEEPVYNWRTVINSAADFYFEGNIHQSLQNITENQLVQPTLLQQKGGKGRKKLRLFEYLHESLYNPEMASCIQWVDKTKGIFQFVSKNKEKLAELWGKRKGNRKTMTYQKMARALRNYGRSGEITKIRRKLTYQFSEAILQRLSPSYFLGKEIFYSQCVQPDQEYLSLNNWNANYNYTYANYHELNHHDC
# Procedure, shortened: as §1
# [14] = molecular target: ELF4 (Homo sapiens, UniProt Q99607 1-663); settings: protein: recombinant; tags: N-terminal GST; dsDNA, one strand shown
# Sequence of ELF4 (Q99607 whole entry): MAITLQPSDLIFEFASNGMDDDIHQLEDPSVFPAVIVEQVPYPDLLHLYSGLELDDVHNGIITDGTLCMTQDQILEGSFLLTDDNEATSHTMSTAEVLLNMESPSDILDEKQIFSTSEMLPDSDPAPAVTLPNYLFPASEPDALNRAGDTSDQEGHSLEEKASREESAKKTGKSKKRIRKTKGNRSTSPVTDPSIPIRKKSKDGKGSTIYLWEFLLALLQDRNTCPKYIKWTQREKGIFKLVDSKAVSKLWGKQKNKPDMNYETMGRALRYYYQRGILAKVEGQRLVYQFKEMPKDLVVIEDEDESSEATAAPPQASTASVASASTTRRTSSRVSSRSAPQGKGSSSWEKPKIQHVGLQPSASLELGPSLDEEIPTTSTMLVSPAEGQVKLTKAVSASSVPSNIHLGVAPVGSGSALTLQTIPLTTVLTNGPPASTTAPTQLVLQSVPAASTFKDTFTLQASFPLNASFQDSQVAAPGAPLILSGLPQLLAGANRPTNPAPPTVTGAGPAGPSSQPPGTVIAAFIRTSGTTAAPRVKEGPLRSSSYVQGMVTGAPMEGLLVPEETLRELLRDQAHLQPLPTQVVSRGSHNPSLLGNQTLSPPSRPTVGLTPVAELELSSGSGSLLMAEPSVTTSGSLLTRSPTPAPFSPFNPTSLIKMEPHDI
# Procedure, shortened: as §1
# [15] = molecular target: T9, ELK4 (Homo sapiens, UniProt P28324-2 1-405); settings: protein: recombinant; tags: N-terminal GST; dsDNA, one strand shown
# T9 sequence: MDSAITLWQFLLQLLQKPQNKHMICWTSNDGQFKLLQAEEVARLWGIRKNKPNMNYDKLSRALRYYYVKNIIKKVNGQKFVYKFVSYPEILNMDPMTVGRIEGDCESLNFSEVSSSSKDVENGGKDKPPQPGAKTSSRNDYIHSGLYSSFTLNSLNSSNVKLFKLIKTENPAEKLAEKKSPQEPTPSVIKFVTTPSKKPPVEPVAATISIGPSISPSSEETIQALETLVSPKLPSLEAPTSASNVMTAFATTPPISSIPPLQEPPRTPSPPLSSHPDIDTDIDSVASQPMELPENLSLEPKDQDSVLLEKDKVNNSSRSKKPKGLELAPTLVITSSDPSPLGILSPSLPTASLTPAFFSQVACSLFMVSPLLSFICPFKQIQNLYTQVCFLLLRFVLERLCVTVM
# Procedure, shortened: as §1
# [16] = molecular target: T10, ETV2 (Homo sapiens, UniProt O00321 1-342); settings: protein: recombinant; tags: N-terminal GST; dsDNA, one strand shown
# T10 sequence: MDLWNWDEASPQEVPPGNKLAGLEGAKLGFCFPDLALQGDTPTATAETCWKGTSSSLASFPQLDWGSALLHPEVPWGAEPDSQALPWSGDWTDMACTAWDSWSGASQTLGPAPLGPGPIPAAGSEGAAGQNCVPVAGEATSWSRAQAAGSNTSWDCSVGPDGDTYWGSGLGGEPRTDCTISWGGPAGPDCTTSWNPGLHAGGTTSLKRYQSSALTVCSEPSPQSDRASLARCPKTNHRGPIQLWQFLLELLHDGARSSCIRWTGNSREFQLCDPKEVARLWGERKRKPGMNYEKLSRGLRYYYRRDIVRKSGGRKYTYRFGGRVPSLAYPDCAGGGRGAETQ
# Procedure, shortened: as §1
# [17] = molecular target: T11, ELF3 (Homo sapiens, UniProt P78545 1-371); settings: protein: recombinant; tags: N-terminal GST; dsDNA, one strand shown
# T11 sequence: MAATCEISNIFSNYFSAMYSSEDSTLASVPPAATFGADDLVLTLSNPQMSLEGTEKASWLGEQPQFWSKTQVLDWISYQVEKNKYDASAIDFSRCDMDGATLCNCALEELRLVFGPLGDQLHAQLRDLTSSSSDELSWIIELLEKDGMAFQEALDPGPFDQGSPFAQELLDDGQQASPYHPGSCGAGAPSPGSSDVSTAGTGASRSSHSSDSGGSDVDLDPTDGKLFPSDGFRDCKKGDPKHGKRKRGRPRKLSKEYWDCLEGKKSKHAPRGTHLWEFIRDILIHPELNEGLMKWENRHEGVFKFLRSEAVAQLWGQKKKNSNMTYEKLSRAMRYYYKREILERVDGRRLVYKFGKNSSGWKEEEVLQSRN
# Procedure, shortened: as §1
# [18] = molecular target: CRX (Homo sapiens, UniProt O43186 1-299); settings: protein: recombinant; tags: N-terminal GST; dsDNA, one strand shown
# Sequence of CRX (O43186 whole entry): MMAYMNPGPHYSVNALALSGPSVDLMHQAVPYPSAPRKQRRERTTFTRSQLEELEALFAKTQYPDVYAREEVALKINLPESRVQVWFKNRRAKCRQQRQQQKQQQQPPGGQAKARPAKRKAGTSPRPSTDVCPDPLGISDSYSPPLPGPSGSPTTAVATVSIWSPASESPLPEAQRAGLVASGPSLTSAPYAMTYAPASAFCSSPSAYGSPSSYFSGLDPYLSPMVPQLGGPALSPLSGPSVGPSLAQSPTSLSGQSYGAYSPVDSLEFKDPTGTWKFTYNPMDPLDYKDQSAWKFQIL
# Procedure, shortened: as §1
# [19] = molecular target: ETV1 (Homo sapiens, UniProt P50549 1-477); settings: protein: recombinant; tags: N-terminal GST; dsDNA, one strand shown
# Sequence of ETV1 (P50549 whole entry): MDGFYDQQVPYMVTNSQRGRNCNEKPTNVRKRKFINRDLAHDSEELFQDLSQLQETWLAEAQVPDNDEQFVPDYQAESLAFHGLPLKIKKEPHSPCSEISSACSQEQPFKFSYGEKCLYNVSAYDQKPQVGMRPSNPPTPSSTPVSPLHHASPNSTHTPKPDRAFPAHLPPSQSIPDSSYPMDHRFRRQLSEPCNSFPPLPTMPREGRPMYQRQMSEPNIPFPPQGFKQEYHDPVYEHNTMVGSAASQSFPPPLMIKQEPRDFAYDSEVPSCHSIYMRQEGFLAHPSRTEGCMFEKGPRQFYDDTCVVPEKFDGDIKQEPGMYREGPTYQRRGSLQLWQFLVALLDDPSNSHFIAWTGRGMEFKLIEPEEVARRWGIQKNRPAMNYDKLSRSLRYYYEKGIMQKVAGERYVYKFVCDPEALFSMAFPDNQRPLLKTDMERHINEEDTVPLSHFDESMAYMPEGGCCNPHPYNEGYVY
# Procedure, shortened: as §1
sequence,measurement,setting,value
AAGTAA,binding signal,[1],"1.17 fold enrichment (6-mer frequency, TF over GST control)"
same,binding signal,[2],"1.25 fold enrichment (6-mer frequency, TF over GST control)"
same,binding signal,[3],"1.3 fold enrichment (6-mer frequency, TF over GST control)"
same,binding signal,[4],"1.25 fold enrichment (6-mer frequency, TF over GST control)"
same,binding signal,[5],"1.27 fold enrichment (6-mer frequency, TF over GST control)"
same,binding signal,[6],"1.3 fold enrichment (6-mer frequency, TF over GST control)"
same,binding signal,[7],"1.34 fold enrichment (6-mer frequency, TF over GST control)"
same,binding signal,[8],"1.22 fold enrichment (6-mer frequency, TF over GST control)"
same,binding signal,[9],"1.27 fold enrichment (6-mer frequency, TF over GST control)"
same,binding signal,[10],"1.24 fold enrichment (6-mer frequency, TF over GST control)"
same,binding signal,[11],"1.32 fold enrichment (6-mer frequency, TF over GST control)"
same,binding signal,[12],"1.24 fold enrichment (6-mer frequency, TF over GST control)"
same,binding signal,[13],"1.35 fold enrichment (6-mer frequency, TF over GST control)"
same,binding signal,[14],"1.27 fold enrichment (6-mer frequency, TF over GST control)"
same,binding signal,[15],"1.19 fold enrichment (6-mer frequency, TF over GST control)"
same,binding signal,[16],"1.38 fold enrichment (6-mer frequency, TF over GST control)"
same,binding signal,[17],"1.42 fold enrichment (6-mer frequency, TF over GST control)"
same,binding signal,[18],"1.39 fold enrichment (6-mer frequency, TF over GST control)"
same,binding signal,[19],"1.31 fold enrichment (6-mer frequency, TF over GST control)"
